# Assay results as given in PubChem BioAssay AID504848 (National Center for Advancing Translational Sciences (NCATS), 2011).
# About 1,400 (61%) of roughly 2,300 compounds were called active. Inconclusive results (about 29%) are left out. Calls come from the whole dose curve; as a rule, active = well fitted inhibition curve with a large enough effect; inconclusive = small, poorly fitted or top-dose-only effect, or effect the other way; inactive = no such curve, though single readings can be large or run the other way. So high a share suggests a set chosen from earlier hits. Some of the results follow.
# Experiment: Confirmation screen for delayed death inhibitors of the malarial parasite plastid, 96 hour incubation; note: nearly all actives have a fitted effect of over 60% in size
# Conditions: P. falciparum luciferase growth in erythrocytes; series mostly up to 28.7 µM
# Method in brief: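 Two-generation (96 h, 37 C) exposure of P. falciparum carrying an integrated firefly luciferase reporter in erythrocytes, 0.1% parasitemia and 2% hematocrit final, Albumax-supplemented RPMI. Luminescence decrease measures growth inhibition.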
# Potency is the fitted concentration of half-maximal effect.
row,SMILES,Potency
1,O=C(NC12CC3CC(CC(C3)C1)C2)c1ccc([N+](=O)[O-])o1,2.24 µM (active)
2,COc1ccc2[nH]cc(C(=O)CCl)c2c1,12.6 µM (active)
3,Nc1c(N(Cc2ccco2)C(=O)c2ccc(Br)cc2)c(=O)[nH]c(=O)n1Cc1ccccc1,inactive
4,O=C(/C=C/c1cccs1)Nc1sc2c(c1C(=O)O)CCCC2,inactive
5,CC1CCN(C(=O)Cn2cc(C(=O)c3ccco3)c3ccccc32)CC1,14.1 µM (active)
6,CCOC(=O)c1ccc(CNC(=O)c2cc(COc3ccccc3SC)on2)o1,inactive
7,COc1ccc2nc3cc(Cl)ccc3c(Nc3cc(C(C)C)c(O)cc3C)c2c1,0.0251 µM (active)
8,N#Cc1c(N2C(=O)Nc3ccccc3N2O)sc2c1CCCCCC2,14.1 µM (active)
9,N#Cc1cc(S(=O)(=O)c2ccccc2)c(N)[nH]c1=O,inactive
10,O=C1C(Cl)=C(NC2CCCCC2)C(=O)N1c1ccc(Cl)cc1,12.6 µM (active)
11,O=C(Nc1ccccc1SCC1CSc2nc3ccccc3c(=O)n21)c1ccccc1Cl (centres undefined),11.2 µM (active)
12,C/C(=N\NC(=O)c1ccc(Cl)c(Cl)c1)c1ccc(Br)s1,2 µM (active)
13,O=C(Nc1ccc(S(=O)(=O)NCc2ccco2)cc1)c1ccc2ccccc2n1,12.6 µM (active)
14,COc1ccc(C)cc1-n1c(SCC(=O)Nc2cc(C)on2)nc2sc(C)c(C)c2c1=O,2 µM (active)
15,CCOC(=O)C1=C(C)N=c2s/c(=C\c3ccc(OCC(=O)O)cc3)c(=O)n2C1c1ccc(OC(C)C)cc1 (centres undefined),2.51 µM (active)
16,COc1cc2c(cc1OC)CN(C(=O)COc1ccccc1[N+](=O)[O-])CC2,14.1 µM (active)
17,CCn1c(/C=C/N(C(C)=O)c2ccccc2)[n+](CC)c2ccc(Cl)cc21,1 µM (active)
18,Cc1cc(C)n(CC(O)COc2ccccc2)n1 (centres undefined),0.891 µM (active)
19,O=C(Nc1ccc(N2CCN(C(=O)c3cccs3)CC2)cc1)c1ccc([N+](=O)[O-])o1,2.24 µM (active)
20,Cc1c(NC(=S)NC(=O)C(C)(C)C)c(=O)n(-c2ccccc2)n1C,inactive
21,COc1ccc2[nH]cc(CCCN3C(=O)c4ccccc4C3=O)c2c1,inactive
22,O=C(COc1cc2oc(=O)c3c(c2cc1Cl)CCC3)NCC(O)c1ccccc1 (centres undefined),8.91 µM (active)
23,O=C(CCl)Nc1ccc(S(=O)(=O)Nc2nccs2)cc1,1.26 µM (active)

row,SMILES,Potency
1,COc1cccc(NC(=O)CN2C(=O)NC3(CCCc4ccccc43)C2=O)c1 (centres undefined),3.98 µM (active)
2,CCc1nc(SCC(=O)Nc2ccccc2OC)c2c(C)c(C)sc2n1,12.6 µM (active)
3,CCOc1ccc(CNC(=O)c2cc3oc4ccccc4c3n2C)cc1,inactive
4,CCOC(=O)[C@H]1[C@H]2COc3cc(OC)ccc3[C@@H]2N2C(=O)N(c3ccc(Cl)cc3)C(=O)[C@@]12C,inactive
5,CCOC(=O)CNC(c1ccccc1)c1cc(Br)ccc1NC(=O)CCN1CCOCC1 (centres undefined),11.2 µM (active)
6,Cc1c(CN2CCC(CO)(CCOc3ccccc3)CC2)[nH]c2ccc(Cl)cc12,5.62 µM (active)
7,O=C(Nc1ccc(N2CCN(C(=O)c3ccccc3)CC2)cc1)c1ccc([N+](=O)[O-])o1,3.16 µM (active)
8,O=C(NC1CCN(Cc2ccccc2)CC1)C1CCN(c2nnc(-n3cccc3)s2)CC1,5.01 µM (active)
9,CC(=O)c1ccccc1OCC(O)CN1CCN(C(c2ccccc2)c2ccccc2)CC1 (centres undefined),3.55 µM (active)
10,Cc1ccc(-c2cc(C(=O)N/N=C/C=C/c3ccco3)c3ccccc3n2)cc1C,14.1 µM (active)
11,Cc1csc(NC(=O)Cc2coc3cc(C)c(C(C)C)cc23)n1,12.6 µM (active)
12,COc1ccc(NC2=C(NC(C)=O)C(=O)c3ccccc3C2=O)cc1,3.16 µM (active)
13,O=C(NNc1c2ccccc2nc2ccccc12)C(O)c1ccccc1 (centres undefined),10 µM (active)
14,Cc1c(/C=N/NC(=O)c2cccs2)c2ccccc2n1Cc1ccccc1Cl,3.16 µM (active)
15,Cc1cc(=O)nc2c3ccccc3n(CC(=O)NCCC3=CCCCC3)n12,8.91 µM (active)
16,COc1ccc(NC(=O)C#Cc2ccccc2)cc1,7.94 µM (active)
17,CCN(CC)C(=O)CSc1nc(COc2ccccc2)nc2ccccc12,11.2 µM (active)
18,O=C(c1cccc(Cl)c1)c1nn(-c2ccccc2)c(=O)cc1C(F)(F)F,6.31 µM (active)
19,CSc1nc(C)c(C(=O)C[n+]2ccc(C)cc2)cc1C#N,14.1 µM (active)
20,COc1ccc2c(c1OC)C(=O)N1N=C(c3ccccc3)CC21 (centres undefined),2.24 µM (active)
21,Cc1cccc(-n2c(C)cc(/C=N\NC(=O)c3cccs3)c2C)c1,12.6 µM (active)
22,CN(CCOc1ccccc1)C(=O)C1CCC(=O)N(CCN2CCOCC2)C1 (centres undefined),inactive
23,CCOC(=O)C1CCN(c2c(NCc3ccc(C(=O)NCCC(C)C)cc3)c(=O)c2=O)CC1,1.12 µM (active)

row,SMILES,Potency
1,C(=C\c1nc(N2CCCCCC2)c2ccccc2n1)/c1ccccc1,6.31 µM (active)
2,CN1c2ccccc2-c2nc3ccccc3n2C1c1cccs1 (centres undefined),4.47 µM (active)
3,COc1ccc(C(=O)/C=C/c2cccnc2)c(OC)c1,3.55 µM (active)
4,Cc1ccc(NC(=O)c2cc(S(=O)(=O)N3CCc4ccccc43)cn2C)cc1,11.2 µM (active)
5,CSc1c(CC(=O)Nc2ccccc2)n(C)c2ccccc12,8.91 µM (active)
6,O=S(=O)(c1ccc(SCCO)nc1)N1CCOCC1,inactive
7,CCOC(=O)c1c[nH]c2cc(OCC(C)C)c(OCC(C)C)cc2c1=O,0.178 µM (active)
8,Cc1cc(NC(=O)COC(=O)c2ccccc2S(=O)(=O)N(C)c2ccccc2)no1,7.94 µM (active)
9,COc1ccccc1/C=C/C(=O)/C=C/c1ccccc1O,1 µM (active)
10,COc1ccc(NC(=O)c2cccc(NC(=O)c3ccccc3)c2)c(OC)c1,8.91 µM (active)
11,CCC(C)(C)NC(=O)C(c1cccc(OC)c1OC)N(CC(C)C)C(=O)CCC(=O)Nc1cc(C)on1 (centres undefined),7.94 µM (active)
12,Cc1nn2c(Nc3ccccc3)c3c(nc2c1-c1ccccc1)CCC3,14.1 µM (active)
13,O=C(Nc1ccccc1)C1=C[C@@H](C2CCCCC2)C[C@@H](OCc2ccc(CO)cc2)O1,10 µM (active)
14,CCN(CC)c1ccc(NC(=S)NC(=O)C2CCC2)cc1,11.2 µM (active)
15,CCCC(=O)Nc1nnc(CC(=O)N2CCCC2)s1,inactive
16,CCOc1ccc(CCNC(=O)CCCn2nc(C)c3c(C)n(-c4ccccc4)nc3c2=O)cc1,11.2 µM (active)
17,CCc1ccc(N/C(SCc2cccc(F)c2)=C(/C#N)C(=O)NCc2ccco2)cc1,7.94 µM (active)
18,Nc1cccc2c1C(=O)N(C(=O)/C=C/c1ccc(F)cc1)C2=O,inactive
19,CC1CCN(CCc2nc3cc(NS(=O)(=O)c4ccc(F)cc4)ccc3n2C)CC1,12.6 µM (active)
20,O=C(C[C@@H]1C/C=C\CC[C@@H](Cc2ccc(F)cc2)C(=O)OC[C@@H]2CCCN2C1=O)NCCO,10 µM (active)
21,CCOC(=O)c1ccc(NC(=O)c2c(Cl)cc(C)nc2C)cc1,12.6 µM (active)
22,COc1ccc2[nH]c3c(NCCC4=CCCCC4)ncnc3c2c1,5.62 µM (active)
23,COC(=O)c1ccc(COc2ccc(-c3nnn(CC(N)=O)n3)cc2)cc1,1.58 µM (active)

row,SMILES,Potency
1,c1ccc2c(c1)Nc1cc3ccccc3cc1S2,3.98 µM (active)
2,N#Cc1ccc(Oc2ccc(-c3nc4ccccc4nc3-c3ccccc3)cc2)cc1C#N,0.708 µM (active)
3,Cc1cccc(C)c1Nc1c(-c2ccc(N3CCOCC3)cc2)nc2ncccn12,12.6 µM (active)
4,Cc1ccc(S(=O)(=O)Nc2ccc(C(=O)Nc3ccncc3)cc2)cc1,12.6 µM (active)
5,CCCCSc1nnc(-c2cc3c(C(F)(F)F)nn(C)c3s2)n1C,10 µM (active)
6,COc1ccc(/C=N/NC(=O)c2cc(-c3ccccc3)nc3ccccc23)cc1O,inactive
7,CC[C@@H](C)C(NC(=O)OC(C)(C)C)c1cn([C@@H](Cc2ccc(O)cc2)C(=O)N2CCN(C(=O)OC(C)(C)C)CC2)nn1 (some centres undefined),8.91 µM (active)
8,CN(Cc1ccc(Cl)c(Cl)c1)C(=O)C1=CC=CN2CCS(=O)(=O)N=C12,5.01 µM (active)
9,CCCNC(=O)C(Cc1ccc(F)cc1)NC(=O)c1ccccc1 (centres undefined),6.31 µM (active)
10,CN(C)S(=O)(=O)c1cc(NC(=O)C2=COCCO2)ccc1Cl,10 µM (active)
11,CCOc1ccccc1N(CC(=O)Nc1ccc(S(=O)(=O)N2CCCC2)cc1)S(C)(=O)=O,11.2 µM (active)
12,COc1cccc(S(=O)(=O)NCc2ccc(C(=O)NCc3ccccn3)cc2)c1,inactive
13,CC[n+]1ccccc1/C=C/c1ccc(N(C)C)cc1,1.58 µM (active)
14,N#CC(C#N)=C1C=CC=CN1/C(=C\c1ccco1)C(=O)c1ccc(-c2ccccc2)cc1,12.6 µM (active)
15,Cc1cc(C)c(C(=O)/C=C/c2cccc3ccccc23)c(=O)[nH]1,6.31 µM (active)
16,O=c1[nH]c(C2CCN(S(=O)(=O)c3cccc([N+](=O)[O-])c3)CC2)nc2c1nnn2Cc1ccccc1,8.91 µM (active)
17,CCOC(=O)C1CCCN(C(=O)c2cc3cc4ccc(OC)cc4nc3o2)C1 (centres undefined),7.94 µM (active)
18,O=C(Nc1ccccc1N1CCOCC1)c1cccc(S(=O)(=O)N2CCOCC2)c1,11.2 µM (active)
19,Cc1cc(OCC(=O)N[C@@H](CSCc2ccccc2)C(=O)O)c2c(C)c(C)c(=O)oc2c1,14.1 µM (active)
20,COCCN(C(=O)CCCC(=O)Nc1ccccn1)C(C(=O)NC1CCCCC1)c1ccc(C)cc1 (centres undefined),10 µM (active)
